From PubChem BioAssay (NCATS) come the findings set out here.

Inconclusive results are not listed. Activity calls are given as the source filed them. Unless noted, calls follow the shape of the dose curve; as a rule, active = well fitted curve in either direction with a large enough effect (not every such curve was filed as active); inconclusive = small, poorly fitted or top-dose-only effect, or another doubt; inactive = flat fitted curve, though single readings scatter.

Assay [1] addresses Lysosomal acid glucosylceramidase (Homo sapiens) (UniProt P04062). The assay can be described thus: Glucocerebrosidase-p2 (AID 348; in the data active = potency below about 10 µM; also: potency is read from the fitted curve at half-maximal effect). The settings on record: purified GBA, blue fluorogenic substrate, 40 min. The gist of the method:
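Normal human glucocerebrosidase (0.2 nM) with blue fluorogenic substrate (80 uM final) in citrate/phosphate pH 5.9 with 10mM sodium taurocholate, 0.01% tween-20; 40 min RT, NaOH/glycine stop; fluorescence Ex 365/Em 440; AC50 from a titration from 0.6 nM upwards.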

Assay [2] in a line: AP1 Signaling Pathway (AID 357).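 Also: ME-180 reporter cells stimulated with EGF at its EC50 level; % is scaled to controls: 0 for no effect and ±100 for the full control effect.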 The settings on record: ME-180 AP-1-bla reporter, EGF-induced, beta-lactamase ratio, 5 h; at 7.69 µM (top of the series) unless noted. The gist of the method: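 Beta-lactamase reporter under AP-1 response element, ME-180 background. Stimulus: EC50 EGF. Compound exposure 5 h, 37 °C. Detection: CCF4, 2.5 h RT, 460/530 nm. Values: AC50 from titration.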

Assay [3] has as its target Cytochrome P450 1A2 (Homo sapiens) (UniProt P05177). The assay can be described thus: p450-cyp1a2 (AID 410; calls by dose curve;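 also: -100% = full effect of reference inhibitor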). The settings on record: recombinant CYP1A2, luciferin-ME demethylation, luminescence; series mostly up to 57 µM. The gist of the method: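 O-Demethylation of luciferin 6' methyl ether by human CYP1A2 is monitored as luciferase luminescence. Substrate sits at Km (100uM); enzyme is 20nM. Values are scaled to 57 uM furafylline as maximal inhibition.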

Assay [4] is described as follows: Stat Signaling Pathway (AID 446).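 Also: ME-180 cervical cancer cells given 40 pM IL-6 alongside compound; SIE-controlled beta-lactamase reporter measured as 460/530 nm FRET emission ratio; % is scaled to controls: 0 for no effect and ±100 for the full control effect.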 Particulars: ME-180 SIE beta-lactamase reporter, IL-6 stimulated, 5 h; at 7.69 µM (top of the series) unless noted. The gist of the method:
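Emission at 460 and 530 nm (excitation 405 nm) reports SIE-controlled beta-lactamase in ME-180 cells. Cells received compound with 40 pM IL-6 for 5 hrs at 37 C; data scaled between 300 pM IL-6 and 125 nM JAK-inhibitor controls.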

The target of assay [5] is Glucocorticoid receptor (Homo sapiens) (UniProt P04150). The experiment in a line: GR-EFC Redistribution (AID 451; calls by dose curve; also: potency is read from the fitted curve at half-maximal effect). Particulars: CHO-K1 GR-EFC translocation, beta-gal luminescence, 2 h. In outline: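 CHO-K1 cells stably expressing nuclear-localized β-gal enzyme acceptor and GR fused C-terminally to the enzyme donor fragment; ligand-driven nuclear translocation restores β-gal by complementation. Compounds titrated up to 46 uM final, 2 h at 37 °C; luminescence read.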

The target in assay [6] is Mitogen-activated protein kinase 10 (Mus musculus) (UniProt Q61831). The experiment in a line: JNK3 AlphaScreen Assay (AID 530).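 Also: kinase came from lysate of stimulated human HepG2 cells; % is scaled to controls: 0 for no effect and ±100 for the full control effect.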 Particulars: JNK3 lysate, c-Jun phosphorylation; series mostly up to 57.1 µM. The gist of the method: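 Phosphorylation of biotinylated GST-cJun(1-79) at Ser73 is measured by AlphaScreen proximity luminescence. Enzyme is JNK3 in HepG2 lysates activated with interleukin-1beta and tumor necrosis factor alpha; ATP is 10 uM final.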
(Alpha assays give light when donor and acceptor beads are brought close together.)

The target of assay [7] is 3',5'-cyclic-AMP phosphodiesterase 4B (Homo sapiens) (UniProt Q07343). The assay can be described thus: qHTS Assay for Inhibitors of PDE-IV (AID 607; active = well fitted activation curve with a large enough effect in the main read-out, with a control signal flat, not every such curve was filed as active; also: % of control where 0% means no effect). Particulars: HEK293 ACTOne CNG channel cells, membrane potential fluorescence; series mostly up to 22.9 µM. The gist of the method: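 The readout is membrane depolarisation from a cAMP-sensing CNG channel, detected with a potential dye at ex 535/em 590. Cells were HEK293-derived (endogenous PDE-IV) at 1000 cells/well, titrated up to 22.9 uM final.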
(In qHTS, concentration-response curves come from the screen itself.)

The target in assay [8] is Cytochrome P450 3A4 (Homo sapiens) (UniProt P08684). The assay can be described thus: qHTS Assay for Activators of Cytochrome P450 3A4 (AID 885; active = well fitted curve in the direction sought with a large enough effect; an effect the other way counts as inactive or inconclusive; also: nearly all actives have a fitted effect of over 65% in size). Particulars: recombinant CYP3A4, Luciferin-PPXE luminescence, 60 min; series mostly up to 57.1 µM. In outline: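 Activators are scored by enhanced luminescence from CYP3A4 conversion of luciferin-PPXE (25uM, equal to KM) to luciferin, after 60 min at RT with an NADPH-regenerating system.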

Assay [9] concerns the target Cytochrome P450 2D6 (Homo sapiens) (UniProt P10635). The assay can be described thus: qHTS Assay for Inhibitors and Substrates of Cytochrome P450 2D6 (AID 891; active = well fitted curve in the direction sought with a large enough effect; an effect the other way counts as inactive or inconclusive; also: potency is read from the fitted curve at half-maximal effect; nearly all actives have a fitted effect of over 60% in size). Particulars: recombinant CYP2D6, luciferin-ME EGE luminescence; series mostly up to 57.1 µM. The gist of the method: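 Luminescent read-out of luciferin formed by 5 nM human CYP2D6 demethylating 30 uM Luciferin-ME EGE (Km level) over 60 min at room temperature after NADPH regeneration addition. Data normalized to full inhibition by 1.43 uM quinidine.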

Assay [10] in a line: qHTS Assay for Lipid Storage Modulators (AID 1519; calls by dose curve). The settings on record: Drosophila S3 cells, BODIPY lipid droplet/cell ratio, laser cytometry, cells loaded with oleic acid; for activity change, negative = inhibition: at 57.5 µM (top of the series). The gist of the method: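 Cells seeded at 5,000 per well were treated with compounds over a concentration series and loaded with oleic acid (400 uM, as added). Lipid droplet fluorescence (488 nm excitation, 500-530 nm channel) was read by laser-scanning cytometry and normalized to 20 uM Triacsin C.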

Assay [11] is described as follows: Primary qHTS for small molecule stabilizers of the endoplasmic reticulum resident proteome: Secreted ER Calcium Modulated Protein (SERCaMP) assay (AID 1508630; active = well fitted curve in the direction sought with a large enough effect; an effect the other way counts as inactive or inconclusive; also: % is scaled to controls: 0 for no effect and ±100 for the full control effect). Particulars: SH-SY5Y GLuc-SERCaMP (Gaussia luciferase released on ER calcium loss) secretion, thapsigargin, luminescence; series mostly up to 38.4 µM. In outline:
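The SH-SY5Y reporter protocol was run at 3 concentrations up to 38.3 uM (primary) or 11 concentrations (follow-up): 16 h compound, 100 nM thapsigargin for 4 h, then extracellular luciferase luminescence.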

The nature of assay [12]: qHTS Assay for Identification of Small Molecule Agonists for Hypoxia Response Element Signaling Pathway (AID 914; active = well fitted activation curve with a large enough effect in the signal ratio, with a control signal flat, not every such curve was filed as active; the % refers to the signal ratio; also: % of control where 0% means no effect). The settings on record: ME-180 (cervical carcinoma) HRE-bla reporter, beta-lactamase ratio, CoCl2, 17 h; activation: stronger effect = higher value. The gist of the method: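 Read-out: CCF4 FRET ratio of 460nm to 530nm emission (excitation 405nm) after 2.5 hours at room temperature, taken from HRE-bla ME-180 cells that had been exposed to compound and EC50 CoCl2 for 17 hours.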

Assay [13] has as its target Cytochrome P450 2C19 (Homo sapiens) (UniProt P33261). The assay can be described thus: qHTS Assay for Inhibitors and Substrates of Cytochrome P450 2C19 (AID 899; active = well fitted curve in the direction sought with a large enough effect; an effect the other way counts as inactive or inconclusive; also: % is scaled to controls: 0 for no effect and ±100 for the full control effect; nearly all actives have a fitted effect of over 60% in size). The settings on record: recombinant CYP2C19, luciferin-H EGE luminescence; series mostly up to 57.1 µM. In outline:
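NADPH-dependent conversion of Luciferin-H EGE (10uM, at KM) by 5nM enzyme in 50mM KPO4, 60 min at 37C following 10 min compound preincubation. Stopped with luciferin detection buffer; luminescence read after 20 min.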

[14] abbreviates: measured here: cell count channel max response.
Where [15] appears, read: measured here: lipid channel max response.

Chain of Cytochrome P450 3A4 (Homo sapiens) (P08684 whole entry, looked up): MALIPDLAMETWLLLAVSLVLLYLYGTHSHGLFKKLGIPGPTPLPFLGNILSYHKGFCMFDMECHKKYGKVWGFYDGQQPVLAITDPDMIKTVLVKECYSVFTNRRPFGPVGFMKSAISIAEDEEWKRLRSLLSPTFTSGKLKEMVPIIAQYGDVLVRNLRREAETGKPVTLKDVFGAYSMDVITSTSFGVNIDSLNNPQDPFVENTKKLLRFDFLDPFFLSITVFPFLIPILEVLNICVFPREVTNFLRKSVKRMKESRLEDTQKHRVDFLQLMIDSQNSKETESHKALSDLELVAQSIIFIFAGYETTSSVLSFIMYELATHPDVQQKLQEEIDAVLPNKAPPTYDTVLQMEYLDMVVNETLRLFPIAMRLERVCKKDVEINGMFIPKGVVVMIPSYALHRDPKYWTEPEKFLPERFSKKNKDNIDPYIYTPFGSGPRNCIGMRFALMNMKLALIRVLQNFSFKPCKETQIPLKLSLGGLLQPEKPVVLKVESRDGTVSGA
Chain of Cytochrome P450 1A2 (Homo sapiens) (P05177 whole entry, looked up): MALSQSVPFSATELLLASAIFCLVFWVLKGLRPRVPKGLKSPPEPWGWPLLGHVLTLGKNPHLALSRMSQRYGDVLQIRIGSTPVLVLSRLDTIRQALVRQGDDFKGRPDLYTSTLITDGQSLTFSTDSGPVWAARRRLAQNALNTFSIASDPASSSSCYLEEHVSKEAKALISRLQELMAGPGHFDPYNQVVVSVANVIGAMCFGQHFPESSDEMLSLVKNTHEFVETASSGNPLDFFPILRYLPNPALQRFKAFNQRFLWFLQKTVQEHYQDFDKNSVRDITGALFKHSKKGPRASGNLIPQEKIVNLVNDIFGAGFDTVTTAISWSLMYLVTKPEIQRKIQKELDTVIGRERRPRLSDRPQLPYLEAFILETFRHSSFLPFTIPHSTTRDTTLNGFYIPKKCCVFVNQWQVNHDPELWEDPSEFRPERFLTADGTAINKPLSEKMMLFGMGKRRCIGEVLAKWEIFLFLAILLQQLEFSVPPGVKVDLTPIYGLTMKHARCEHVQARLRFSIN
Chain of 3',5'-cyclic-AMP phosphodiesterase 4B (Homo sapiens) (Q07343 whole entry, looked up): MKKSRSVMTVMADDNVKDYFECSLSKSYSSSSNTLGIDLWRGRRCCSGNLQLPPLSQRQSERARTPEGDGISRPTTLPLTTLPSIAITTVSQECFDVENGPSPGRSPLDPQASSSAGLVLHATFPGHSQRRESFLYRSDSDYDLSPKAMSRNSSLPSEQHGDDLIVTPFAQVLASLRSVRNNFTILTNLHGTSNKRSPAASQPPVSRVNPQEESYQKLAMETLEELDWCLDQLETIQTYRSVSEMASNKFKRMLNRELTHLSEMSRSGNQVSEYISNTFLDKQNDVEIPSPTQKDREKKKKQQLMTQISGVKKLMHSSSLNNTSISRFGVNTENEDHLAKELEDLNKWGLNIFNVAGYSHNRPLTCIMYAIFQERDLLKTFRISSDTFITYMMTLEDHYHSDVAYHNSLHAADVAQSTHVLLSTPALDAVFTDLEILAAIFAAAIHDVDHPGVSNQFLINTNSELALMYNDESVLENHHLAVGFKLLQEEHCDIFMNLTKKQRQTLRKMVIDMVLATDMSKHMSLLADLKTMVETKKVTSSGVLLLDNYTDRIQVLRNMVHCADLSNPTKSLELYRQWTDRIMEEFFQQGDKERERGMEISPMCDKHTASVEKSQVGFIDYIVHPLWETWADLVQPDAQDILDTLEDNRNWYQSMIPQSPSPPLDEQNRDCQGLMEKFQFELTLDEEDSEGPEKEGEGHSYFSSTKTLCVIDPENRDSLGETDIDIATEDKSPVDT
Chain of Lysosomal acid glucosylceramidase (Homo sapiens) (P04062 whole entry, looked up): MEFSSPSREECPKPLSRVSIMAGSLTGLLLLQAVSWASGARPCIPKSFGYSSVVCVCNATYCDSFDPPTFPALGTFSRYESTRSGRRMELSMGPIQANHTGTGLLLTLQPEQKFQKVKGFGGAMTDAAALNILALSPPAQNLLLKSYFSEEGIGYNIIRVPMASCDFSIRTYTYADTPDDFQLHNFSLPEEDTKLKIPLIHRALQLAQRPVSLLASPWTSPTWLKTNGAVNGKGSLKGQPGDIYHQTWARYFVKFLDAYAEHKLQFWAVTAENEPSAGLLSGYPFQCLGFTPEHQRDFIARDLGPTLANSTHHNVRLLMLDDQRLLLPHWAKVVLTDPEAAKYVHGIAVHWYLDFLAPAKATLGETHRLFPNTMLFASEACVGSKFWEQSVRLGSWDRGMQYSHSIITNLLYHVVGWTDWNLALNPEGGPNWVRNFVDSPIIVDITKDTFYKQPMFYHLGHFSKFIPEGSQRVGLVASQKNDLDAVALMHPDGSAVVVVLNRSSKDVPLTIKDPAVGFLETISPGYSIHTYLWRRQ
Chain of Cytochrome P450 2D6 (Homo sapiens) (P10635 whole entry, looked up): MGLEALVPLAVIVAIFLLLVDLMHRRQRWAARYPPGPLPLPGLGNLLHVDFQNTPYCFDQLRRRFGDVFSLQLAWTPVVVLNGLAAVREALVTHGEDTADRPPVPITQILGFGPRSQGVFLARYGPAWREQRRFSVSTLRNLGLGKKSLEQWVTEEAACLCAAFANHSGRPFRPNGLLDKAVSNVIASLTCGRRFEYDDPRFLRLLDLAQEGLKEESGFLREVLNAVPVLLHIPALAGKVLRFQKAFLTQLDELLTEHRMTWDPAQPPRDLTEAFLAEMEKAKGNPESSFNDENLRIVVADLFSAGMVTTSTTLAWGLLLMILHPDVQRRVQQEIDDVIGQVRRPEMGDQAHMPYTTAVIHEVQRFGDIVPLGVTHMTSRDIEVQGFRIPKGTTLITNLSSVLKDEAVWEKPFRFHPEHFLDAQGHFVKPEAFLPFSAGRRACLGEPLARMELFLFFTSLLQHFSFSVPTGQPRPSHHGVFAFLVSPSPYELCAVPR
Chain of Glucocorticoid receptor (Homo sapiens) (P04150 whole entry, looked up, the tested form may be a part): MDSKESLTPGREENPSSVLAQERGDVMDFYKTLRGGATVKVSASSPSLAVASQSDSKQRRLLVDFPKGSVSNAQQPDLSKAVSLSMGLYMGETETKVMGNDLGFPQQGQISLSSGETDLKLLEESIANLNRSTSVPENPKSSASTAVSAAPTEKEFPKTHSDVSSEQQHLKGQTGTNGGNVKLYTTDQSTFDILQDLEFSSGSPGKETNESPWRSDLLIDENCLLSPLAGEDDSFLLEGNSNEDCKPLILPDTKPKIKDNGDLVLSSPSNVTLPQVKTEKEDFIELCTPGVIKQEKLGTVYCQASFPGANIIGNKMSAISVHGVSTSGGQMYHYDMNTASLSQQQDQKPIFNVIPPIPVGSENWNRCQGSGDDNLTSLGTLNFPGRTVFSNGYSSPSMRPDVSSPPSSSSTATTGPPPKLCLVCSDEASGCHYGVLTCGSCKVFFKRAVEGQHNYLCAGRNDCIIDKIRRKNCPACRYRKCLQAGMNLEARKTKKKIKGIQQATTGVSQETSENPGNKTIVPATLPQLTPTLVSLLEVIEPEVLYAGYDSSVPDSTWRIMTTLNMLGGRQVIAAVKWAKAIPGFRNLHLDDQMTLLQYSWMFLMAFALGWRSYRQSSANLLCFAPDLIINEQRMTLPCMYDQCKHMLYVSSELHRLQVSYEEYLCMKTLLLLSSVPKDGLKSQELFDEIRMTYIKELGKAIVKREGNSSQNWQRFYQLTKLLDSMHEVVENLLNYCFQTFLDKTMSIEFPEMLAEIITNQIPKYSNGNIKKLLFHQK
Chain of Cytochrome P450 2C19 (Homo sapiens) (P33261 whole entry, looked up): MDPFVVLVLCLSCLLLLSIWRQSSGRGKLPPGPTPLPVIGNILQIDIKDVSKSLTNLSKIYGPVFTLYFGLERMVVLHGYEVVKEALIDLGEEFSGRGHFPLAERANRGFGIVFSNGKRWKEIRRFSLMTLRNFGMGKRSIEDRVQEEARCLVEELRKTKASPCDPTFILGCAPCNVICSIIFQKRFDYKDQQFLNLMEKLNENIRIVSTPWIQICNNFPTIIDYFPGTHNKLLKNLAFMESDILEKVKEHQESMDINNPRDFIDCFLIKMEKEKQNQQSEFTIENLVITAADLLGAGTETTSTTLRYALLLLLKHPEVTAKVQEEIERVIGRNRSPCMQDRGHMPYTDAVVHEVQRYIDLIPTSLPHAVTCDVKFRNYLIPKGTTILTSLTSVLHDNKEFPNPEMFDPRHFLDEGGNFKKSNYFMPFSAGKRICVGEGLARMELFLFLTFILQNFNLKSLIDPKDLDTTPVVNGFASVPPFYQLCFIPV

As for `N#Cc1ccc(CN2CCC3(CC2)CCN(C(=O)c2ccncc2)CC3)cc1`, the figures for the Potency in assay [1], in [5] and in assay [9] were > 11.4 µM (inactive), > 46 µM (inactive) and 6.31 µM (active), respectively. The results for the activity change, negative = inhibition in assay [2] and in assay [10] were 1.51% (inactive) and 1.92% (inactive), respectively. In addition, the Potency entry in assay [3], in assay [6], in assay [7] and in assay [8] was “inactive” each time. Besides, the activity, negative = inhibition in assay [4] is -3.87% (inactive). The max response in [10] (setting [14]) stood at 15.7%; in assay [10] (setting [15]), 18.7%. Also, the result in [11] was inactive.
Take `O=C(c1cc(C(F)(F)F)cc(C(F)(F)F)c1)N1CCC2(CCN(Cc3ccccc3)CC2)CC1`: the Potency in [1] is > 11.4 µM (inactive); in [5] it was > 46 µM (inactive). Besides, the values for the activity change, negative = inhibition in [2] and in assay [10] were 9.59% (inactive) and 2.31% (inactive), respectively. In addition, the Potency result in assay [3], in assay [6] and in [7] was “inactive” each time. The activity, negative = inhibition in assay [4] is -1.85% (inactive). Moreover, the activation in assay [12] is 4.02% (inactive). Also, the results for the max response in assay [10] (setting [14]) and in [10] (setting [15]) were 18.5% and 24.9%, respectively. Besides, the result in assay [11] was inactive.
Regarding `COC(=O)N1CCC2(CCN(Cc3ccccc3OC)CC2)CC1`, the figures for the Potency in assay [1], in assay [5] and in assay [9] were > 11.4 µM (inactive), > 46 µM (inactive) and 2 µM (active), respectively. In addition, the figures for the activity change, negative = inhibition in assay [2] and in [10] were 8.84% (inactive) and 2.37% (inactive), respectively. Besides, the Potency entry in assay [3], in assay [6] and in [7] was “inactive” in each case. In addition, the activity, negative = inhibition in [4] was -8.38% (inactive). The activation in [12] was 2.91% (inactive). Besides, the max response in assay [10] (setting [14]) was determined as 6.33%; in assay [10] (setting [15]), 9.77%. Besides, the result in assay [11] was inactive.
Regarding `COc1ccccc1CN1CCC2(CCNCC2)CC1`, the Potency in [1] is > 11.4 µM (inactive); in assay [5], > 46 µM (inactive); in [9] it was 0.0316 µM (active). The activity change, negative = inhibition in assay [2] was -18.9% (inactive); in [10], -2.64% (inactive). Further, the Potency entry in [3], in [6] and in assay [7] was “inactive” in each case. Further, the activity, negative = inhibition in assay [4] was 6.24% (inactive). For the same molecule, the max response in [10] (setting [14]) is 1.08%; in [10] (setting [15]), -0.266%. Further, in assay [11], the outcome was inactive.
Regarding `O=C(c1ccncc1)N1CCC2(CCN(Cc3ccccc3)CC2)CC1`, the results for the Potency in assay [1] and in assay [5] were > 11.4 µM (inactive) and > 46 µM (inactive), respectively. The activity change, negative = inhibition in assay [2] is 3.68% (inactive); in assay [10] it was 3.67% (inactive). Further, the Potency result in [3], in assay [6], in [7], in assay [8] and in [13] was “inactive” each time. The activity, negative = inhibition in [4] was -6.01% (inactive). The figures for the max response in [10] (setting [14]) and in assay [10] (setting [15]) were 13.9% and 18.6%, respectively. For the same molecule, in [11], the outcome was inactive.
As to `COc1ccccc1CN1CCC2(CC1)CCN(C(=O)c1cccn1C)CC2`, the Potency was > 11.4 µM (inactive) in [1], > 46 µM (inactive) in assay [5] and 3.98 µM (active) in assay [9]. The activity change, negative = inhibition was 6.08% (inactive) in [2] and -1.94% (inactive) in assay [10]. Besides, the Potency result in [3], in assay [6] and in [7] was “inactive” throughout. In addition, in [4], the activity, negative = inhibition was -5.76% (inactive). The max response was 8.14% in assay [10] (setting [14]) and 8.04% in [10] (setting [15]). In addition, the outcome in [11] was inactive.
Turning to `CC(C)CN1CCC2(CC1)CCN(C(=O)c1ccncc1)CC2`, the Potency is > 11.4 µM (inactive) in assay [1], > 46 µM (inactive) in [5] and 3.98 µM (active) in assay [9]. Also, the results for the activity change, negative = inhibition in assay [2] and in [10] were -3.14% (inactive) and 0.393% (inactive), respectively. The Potency entry in assay [3], in [6], in assay [7] and in assay [8] was “inactive” each time. Moreover, the activity, negative = inhibition in assay [4] was -5.7% (inactive). Besides, the max response is 14.2% in assay [10] (setting [14]) and 14.7% in assay [10] (setting [15]). Besides, the result in [11] was inactive.
